From PubChem BioAssay
A selection: hits, their analogues and other compounds. The true share with any hit is near 11%.
Pf growth 48h = Primary qHTS for delayed death inhibitors of the malarial parasite plastid, 48 hour incubation; P. falciparum luciferase growth in erythrocytes, 48 h; Potency, µM (top dose mostly 28.7 µM), for the others: at the highest dose activity change, negative = inhibition, actives largely listed as inhibitors; 5.9% of 310,000 active; also: % is scaled to controls: 0 for no effect and ±100 for the full control effect
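Cell-based growth assay: transgenic P. falciparum expressing firefly luciferase, cultured in red cells within RPMI 1640 containing 0.5% w/v Albumax, 24 mM bicarbonate and gentamycin. A drop in luciferase activity indicates inhibition.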
Pf growth 96h = Primary qHTS for delayed death inhibitors of the malarial parasite plastid, 96 hour incubation; P. falciparum luciferase reporter growth, 96 h; Potency, µM (titrated, usually from 28.7 µM), without a hit: top-dose activity change, negative = inhibition, hits mostly inhibitors; 6.9% of 320,000 active; also: % is scaled to controls: 0 for no effect and ±100 for the full control effect
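Luminescence readout: decreased luciferase signal marks inhibited growth of reporter-expressing P. falciparum in infected red cells (2% hematocrit, 0.05% parasitemia final), exposed to compound two generations (96 h, 37 C, 5% CO2).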
AMA1 RON2 block = qHTS for Inhibitors of AMA1-RON; Towards Development of Antimalarial Drug Lead: Primary Screen; Plasmodium falciparum AMA1 (3D7) - RON2 peptide interaction; AlphaScreen AMA1-biotinylated RON2 peptide binding; Potency, µM (titrated, usually from 58.2 µM), inactives show at the highest dose activity change, negative = inhibition, usual class: inhibitors; 0.2% of 360,000 active;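 also: 0% = vehicle wells and -100% = peptide control; nearly all actives have a fitted effect of over 45% in size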
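AMA1 (3D7) with his tag at 25 nM final met compounds first, then biotinylated RON2 peptide at 25 nM; detection used donor plus acceptor beads, 10 µg/mL apiece, read by AlphaScreen after 30 min at room temperature.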
NS1 function inh = qHTS Assay for Inhibitors of Influenza NS1 Protein Function; Potency, µM (doses to about 46.1 µM), for inactives: at the highest dose activity, positive = more growth; 0.4% of 270,000 active; calls by dose curve; also: actives are rising curves; nearly all actives have a fitted effect of over 50% in size
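Read-out: OD600 growth recovery of NS1-expressing budding yeast. Cells grown overnight at 30C in -URA glucose medium, washed, resuspended and diluted 1:100 in 2% galactose assay medium, pH 6.0. Same strain lacking NS1 served as positive control.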
Sm TGR inh = qHTS Assay for the Inhibitors of Schistosoma Mansoni Peroxiredoxins; purified TGR, DTNB reduction, TNB absorbance 405 nm; Potency, µM (series often up to 114 µM), for the others: at the highest dose activity change, negative = inhibition, hits mostly inhibitors; 3% of 360,000 active; AID 485364, 2010; also: % is scaled to controls: 0 for no effect and ±100 for the full control effect; nearly all actives have a fitted effect of over 60% in size
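Kinetic colorimetric format: TGR-catalysed, NADPH-driven DTNB reduction monitored via TNB absorbance. Enzyme dispensed at 20 nM; compound exposure 15 min at room temperature before reaction start.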
* = called active by the depositor; ? = inconclusive; . = no result shown; [ ] = another dose, or the depositor's remark. Unless noted, calls follow the shape of the dose curve; as a rule, active = well fitted curve in the direction sought with a large enough effect; inconclusive = small, poorly fitted or top-dose-only effect, or another doubt; inactive = no such curve, though single readings can be large; an effect the other way counts as inactive or inconclusive. Potency is read from the fitted curve at half-maximal effect.

SMILES	Pf growth 48h	Pf growth 96h	AMA1 RON2 block	NS1 function inh	Sm TGR inh
CCN1CCC(CNCc2cn(-c3ccc(OC)cc3)nc2-c2ccccc2Cl)C1 (stereo not given)	2.1µM*	?	-8%	2%	-15%
C[n+]1ccn(CC(=O)c2ccc(Br)cc2)c1	12µM*	9.3µM*	-14%	-6%	11%
CCOc1ccc(-c2csc(/C(C#N)=C\c3ccc(O)c([N+](=O)[O-])c3)n2)cc1	?	5.2µM*	-12%	-5%	-20%
COc1ccc(Cl)cc1NC(=O)c1cc(-c2cc(C)ccc2O)n[nH]1	1.9µM*	2.3µM*	67%	-5%	-3%
COc1ccc2cc(C(=O)NCc3ccccc3)c(=Nc3ccc(C(=O)O)cc3)oc2c1	?	0.41µM*	5%	.	-1%
CCOCCCn1c(=S)[nH]c2cc(C(=O)N3CCN(C4CCCCC4)CC3)ccc2c1=O	1%	5.2µM*	18%	0%	-1%
Nn1c(SCC(=O)NCc2ccc3c(c2)OCO3)nnc1C(F)(F)F	.	.	-1%	.	.
CSc1ccccc1NC(=O)c1csc(C)c1	36%	10µM*	-15%	-1%	-4%
CCc1nc(C)cn1S(=O)(=O)c1ccc(Cl)c(Cl)c1OC	.	.	.	.	7%
CSc1ccc(NC(=O)NCc2cccnc2)cc1	27%	33%	-7%	4%	5%
CN(Cc1ccccc1)S(=O)(=O)c1ccc(F)c(C(=O)Nc2ccccc2C(F)(F)F)c1	.	.	.	.	-1%
CCOc1ccccc1CNCCNCC(C)O (stereo not given)	-23%	9.3µM*	84%	5%	10%
Cc1cc(C)nc(N/N=C/C(Cl)=C/c2ccccc2)n1	.	3.7µM*	39%	-11%	-12%
O=c1oc2c(CN3CCCCCC3)c(O)ccc2cc1-c1nc2ccccc2[nH]1	2.3µM*	6%	.	-4%	1%
Cc1ccc(N2CC(=O)N(c3ccc(C)cc3)CC2=O)cc1	19%	20%	-8%	5%	10%
COc1ccc(CCN2C(=S)NC3CC2(C)Oc2ccc([N+](=O)[O-])cc23)cc1OC (stereo not given)	.	12µM*	19%	7%	-4%
O=C(c1cccc(S(=O)(=O)Nc2ccc(Br)cc2)c1)N1CCC1	-1%	-6%	-11%	2%	-24%
O=C(NCc1ccco1)c1ccc(Br)c(S(=O)(=O)N2CCCCC2)c1	?	?	-1%	-44%	0%
CNC(=O)c1cc2c(=O)n3cccc(C)c3nc2n1C	.	.	.	6%	.
Oc1ccccc1/C=N/c1c(-c2ccco2)nc2ccccn12	-22%	.	4%	-42%	50µM*
COc1cc(O)c(C(CCN2CCOCC2)c2cc(OC)c(OC)c(OC)c2)c(OC)c1 (stereo not given)	?	?	6%	1%	-27%
CC(C)Cn1c(=O)c2c(nc3n2CCCN3Cc2ccccc2)n(C)c1=O	10µM*	12µM*	-6%	-7%	12%
CCN(CCCNc1ncnc2nc[nH]c12)c1cccc(C)c1	-4%	-11%	-8%	-9%	0%
CCN1CCN(c2ccc(S(=O)(=O)N3CCOCC3)cc2NC(=O)CCOc2ccccc2)CC1	-18%	?	-8%	-7%	4%
COc1ccc(-c2cc(=Nc3ccc(C)cc3)c3ccccc3o2)cc1	?	6.6µM*	-5%	0%	9%
SMILES	Pf growth 48h	Pf growth 96h	AMA1 RON2 block	NS1 function inh	Sm TGR inh
COc1ccc(C(N)c2csc(Nc3ccc(C(F)(F)F)cn3)n2)cc1 (stereo not given)	.	.	67%	.	.
COc1ccccc1CNC(=O)CCCn1nc(C)c2c(C)n(-c3ccccc3)nc2c1=O	-25%	12µM*	-5%	-10%	-1%
COc1ccccc1N1C(=O)NC(=O)/C(=C/c2ccc3c4c(cccc24)CC3)C1=O	4%	-20%	-20%	?	32µM*
COC(=O)c1ccc(C)c(NC(=O)c2nn(C)c(=O)c3ccccc23)c1	?	13µM*	16%	7%	10%
COc1ccccc1N1CC(C)(C)C(=O)N(C(=O)c2c(F)cccc2Cl)C1=S	?	?	-17%	0%	-1%
CS(=O)(=O)c1nc(S(=O)(=O)c2ccc(Cl)cc2)c(NCCCn2ccnc2)s1	-14%	5.9µM*	3%	-8%	-23%
O=c1cc(CO)oc(C(Nc2ccccn2)c2cccc(F)c2)c1O (stereo not given)	1%	1%	1%	19%	2.8µM*
COc1ccccc1CNS(=O)(=O)c1ccc(N2CCCCS2(=O)=O)cc1	.	.	.	.	5%
Cc1ccc(S(=O)(=O)Cn2nnnc2C(c2ccccc2)N2CCN(c3ccccc3)CC2)cc1 (stereo not given)	13µM*	?	-6%	?	-35%
COc1cc(/C=C2/C(=O)N(c3ccc(C)c(C)c3)N=C2C)cc([N+](=O)[O-])c1O	2%	?	-8%	6%	-2%
COc1cc(CC(=O)OCC(=O)c2c[nH]c3ccccc23)cc(OC)c1OC	4.1µM*	13µM*	4%	.	3%
COc1ccc(N2C(=O)CC(c3ccc([N+](=O)[O-])cc3)C2=O)cc1 (stereo not given)	13%	21%	2%	-2%	-1%
CCc1ccccc1N(C)C(=O)c1cn(CC(C)C)c(=O)c2cc(OC)c(OC)cc12	.	.	.	.	-1%
O=S(=O)(Nc1cccc(-c2nnco2)c1)c1ccc(F)cc1F	13%	-1%	-1%	1%	3%
CC(=O)N1CCC2(CC1)C/C(=N\NC(=S)Nc1ccc(C)cc1)c1cc(O)ccc1O2	?	-3%	54%	.	1%
Cc1ccccc1NC(=S)NC(=O)c1cc(-c2ccccc2)nc2ccccc12	?	9.3µM*	62%	?	12%
